Reference: PubChem BioAssay (NCATS)
Records with an inconclusive call do not appear. The source made the active and inactive calls. The call rests on the fitted dose curve; in most records, active means well fitted curve in the direction sought with a large enough effect; inconclusive means small, poorly fitted or top-dose-only effect, or another doubt; inactive means no such curve, though single readings can be large; an effect the other way counts as inactive or inconclusive. Where a SMILES comes first, the peptide text is derived from it. [ ]: non-standard residue; d: D form. The star is where a group is joined. Fmoc = O=C(OCC1c2ccccc2-c2ccccc21)*; AMC = Cc1cc(=O)oc2cc(N*)ccc12; Cha = N[CH](CC1CCCCC1)C(=O)O; Boc = CC(C)(C)OC(=O)*

System: Zika virus NS2B-NS3 protease
Test: Primary screen GU AMC qHTS for Zika virus inhibitors (AID 1347154); further: nearly all actives have a fitted effect of over 70% in size; further: potency means the concentration at half of the fitted maximal effect;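 on activity change, negative = inhibition: 0% = no-inhibitor control and -100% = no-enzyme control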
Conditions: Zika NS2B-NS3 unlinked protease, AMC fluorogenic substrate; series mostly up to 54.1 µM; activity change, negative = inhibition: at the top concentration
Summary of the method: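 Unlinked Zika NS2B hydrophilic domain/NS3 protease domain noncovalent complex (25 nM final) in 10 mM Tris-HCl pH 8.0, 0.01% Tween 20, with AMC peptide substrate. Fluorescence (ex 340, em 450 nm) change over 15 min, room temperature; percent inhibition fitted to 4-parameter Hill equation.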

Activity change, negative = inhibition, inactive:
N[C@H](C(=O)O)C1C(C(=O)O)C1C(=O)O (some centres undefined) -0.748%
CC[C@H](C)[C@H](NC(=O)[C@H](CCCN=C(N)N)NC(=O)[C@H](CCCN=C(N)N)NC(=O)[C@H](CC(C)C)NC(=O)[C@H](Cc1ccccc1)NC(=O)CNC(=O)CN)C(=O)N[C@@H](CCCN=C(N)N)C(=O)N1CCC[C@H]1C(=O)N[C@@H](CCCCN)C(=O)N[C@@H](CC(C)C)C(=O)N[C@@H](CCCCN)C(=O)O 11.9% [at 6.83 µM]
O=C1C(Nc2ccccc2)=CC(=O)c2ncccc21 14.9% [at 104 µM]
COc1ccc(C2CC(c3c(O)cc(C)oc3=O)=NCCS2)c(OC)c1 (centres undefined) 7.7%
CCCCCCOC(=O)C1(O)CC2OC1(C)n1c3ccccc3c3c4c(c5c6ccccc6n2c5c31)C(=O)NC4 (centres undefined) 19.5% [at 4.99 µM]
CC[C@]1(O)C[C@@H]2CN(CCc3c([nH]c4ccccc34)[C@@](C(=O)OC)(c3cc4c(cc3OC)N(C)C3[C@]45CCN4CC=C[C@](CC)(C45)[C@@H](OC(C)=O)[C@]3(O)C(=O)OC)C2)C1 (some centres undefined) 11.4% [at 25.8 µM]
CCCCC[C@H](O)/C=C/[C@@H]1[C@@H](C/C=C\CCCC(=O)O)[C@@H](O)C[C@@H]1O 11.6% [at 6.83 µM]
CC/C=C\C/C=C\C/C=C\CCCCCCCCCC(=O)O 1.1% [at 6.83 µM]
C[C@]12CC[C@@H](O)C[C@@H]1CC[C@@H]1[C@@H]2CC[C@]2(C)C=CC[C@@H]12 12.7%
COC(=O)[C@@H]1[C@H]2C[C@H]3c4[nH]c5ccccc5c4CCN3C[C@H]2CC[C@@H]1O -3.16%
O=C(O)CCc1cc(I)c(O)c(I)c1 9.07%
CCCCCCCC/C=C\CCCCCCCC(=O)OC[C@@H](O)COP(=O)(O)O 20.5% [at 6.83 µM]
CC[C@@H](C)[C@@H](CO[C@@H](Cc1ccccc1)C(=O)N[C@@H](CCS(C)(=O)=O)C(=O)OC(C)C)NC[C@@H](N)CS 16.5%
COC(=O)c1csc(C(=O)c2c[nH]c3ccccc23)n1 -5.7%
CC(C)[C@@H]1NC(=O)[C@H](Cc2ccccc2)NC(=O)[C@@H](CC(=O)O)NC(=O)CNC(=O)[C@H](CCCNC(=N)N)NC1=O 16.2%
C[C@H](N)CCCP(=O)(O)O 6.69%
CCCCCC(=O)/C=C/C=C\CCCCCCCC(=O)O 0.325% [at 0.59 µM]
CCCCCCCCCCCCCCCC(=O)N[C@@H](COP(=O)(O)O)C(=O)O 6.63% [at 6.83 µM]
CC(N)CCCP(=O)(O)O (centres undefined) 4.72%
CCC(=O)NC1CCc2cccc(OC)c2C1 (centres undefined) 1.4%
CC(C)[C@H](NC(=O)CNC(=O)OC(C)(C)C)C(=O)N[C@H](C=O)C(C)C (Boc-Gly-Val-Val-aldehyde) 23% [at 104 µM]
CCCCCCCC/C=C\CCCCCCCC(=O)OC[C@H](CO)OC(C)=O 16.8% [at 6.83 µM]
O=P(O)(O)C(O)c1ccc2ccccc2c1 (centres undefined) 5.33%
CC(C)C[C@H](NC(=O)[C@H](CCCCN)NC(=O)[C@H](CCCNC(=N)N)NC(=O)[C@H](C)NC(=O)[C@H](CO)NC(=O)[C@H](CCCCN)NC(=O)[C@H](CCCNC(=N)N)NC(=O)[C@H](C)NC(=O)CNC(=O)[C@@H](NC(=O)[C@H](Cc1ccccc1)NC(=O)CNC(=O)CNC(=O)[C@@H](N)Cc1ccccc1)[C@H](C)O)C(=O)N[C@@H](C)C(=O)N[C@@H](CC(N)=O)C(=O)N[C@@H](CCC(N)=O)C(=O)O -13.5% [at 6.83 µM]
COC(=O)/C=C/c1cccc(N(Cc2ccc(-c3ccc(N(C)C)cc3)cc2)C(=O)C2CCCCC2)c1 13.3%

Potency, active:
Cc1cc(=O)oc2cc(NC(=O)C(CCCCN)NC(=O)C(CC3CCCCC3)NC(=O)OCC3c4ccccc4-c4ccccc43)ccc12 (centres undefined) (Fmoc-[Cha]-Lys-{AMC}; configuration not given here) 18.9 µM

Potency, inactive:
CC1(C)Oc2ccc(C#N)cc2[C@@H](OC2=CC(=O)CC2)[C@@H]1O
CC(=O)N[C@@H](CSC/C=C(\C)CC/C=C(\C)CC/C=C(\C)CCC=C(C)C)C(=O)O
CC1=C(/C=C/C(C)=C\C=C\C(C)=C\C(=O)O)C(C)(C)CCC1

System: not listed separately
Test: Primary qHTS for small molecule stabilizers of the endoplasmic reticulum resident proteome: Secreted ER Calcium Modulated Protein (SERCaMP) assay (AID 1508630); further: on the % scale 0 is the no-effect control and ±100 the full control effect
Conditions: SH-SY5Y GLuc-SERCaMP (Gaussia luciferase released on ER calcium loss) secretion, thapsigargin, luminescence; series mostly up to 38.4 µM; activity change, negative = inhibition: at the top concentration
Summary of the method: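 GLuc-SERCaMP-expressing SH-SY5Y cells, pretreated 16 h with compound, are challenged with thapsigargin to empty ER calcium stores; after 4 h, coelenterazine is added directly to the medium and luminescence is imaged.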

Activity change, negative = inhibition, inactive:
NC(C(=O)O)C(CC(=O)O)c1ccc(Cl)cc1 (centres undefined) -15.8%
CCc1c2c(nc3ccc(OC(=O)N4CCC(N5CCCCC5)CC4)cc13)-c1cc3c(c(=O)n1C2)COC(=O)C3(O)CC (centres undefined) 102%
NCCn1oc(=O)[nH]c1=O -14%
C=C1Cc2c(Cl)cc3[nH]c4c5c3c2[C@@]2(O)[C@@H]1C[C@@H]2C(C)(C)O[C@H]5[C@@H]1CC[C@@]2(O)[C@@]35O[C@@H]3[C@@H](O)[C@@H](C(=O)O)O[C@H]5CC[C@]2(C)[C@@]41C 14.3%
CN(C)C(=O)n1nnnc1Cc1ccc(-c2ccccc2)cc1 -4.54%
CNCC(=O)NCC(=O)N[C@@H](Cc1ccccc1)C(=O)N[C@@H](CC(C)C)C(=O)O (HELM PEPTIDE1{[Sar].G.F.L}$$$$V2.0) -6.57% [at 3.88 µM]
CCCC1OC2CC3C4CCC5=CC(=O)C=CC5(C)C4C(O)CC3(C)C2(C(=O)CO)O1 (centres undefined) -25.6%
NC(CC(=O)Nc1ccc(Oc2cc(F)c(F)cc2Br)cc1)C(=O)O (centres undefined) -16.7%
COc1ccc(-n2[nH]c3c4c(ncc3c2=O)CCCCC4)cc1 -20.9%
C[C@H](CC[C@@H]1OC1(C)C)C1CC[C@H]2[C@@H]3CC=C4C[C@@H](O)CC[C@]4(C)[C@H]3CC[C@]12C (some centres undefined) 49.3%
CC(C)C[C@H](NC(=O)[C@H](Cc1ccccc1)NC(=O)CNC(=O)CNC(=O)[C@@H](N)Cc1ccc(O)cc1)C(=O)N[C@@H](CCCN=C(N)N)C(=O)N[C@@H](CCCN=C(N)N)C(=O)N[C@@H](CCC(N)=O)C(=O)N[C@@H](Cc1ccccc1)C(=O)N[C@@H](CCCCN)C(=O)N[C@H](C(=O)N[C@H](C(=O)N[C@H](C(=O)O)[C@@H](C)O)C(C)C)C(C)C -2% [at 3.88 µM]
N[C@H](C(=O)O)C1C(C(=O)O)C1C(=O)O (some centres undefined) 10.3%
CC[C@H](C)[C@H](NC(=O)[C@H](CCCN=C(N)N)NC(=O)[C@H](CCCN=C(N)N)NC(=O)[C@H](CC(C)C)NC(=O)[C@H](Cc1ccccc1)NC(=O)CNC(=O)CN)C(=O)N[C@@H](CCCN=C(N)N)C(=O)N1CCC[C@H]1C(=O)N[C@@H](CCCCN)C(=O)N[C@@H](CC(C)C)C(=O)N[C@@H](CCCCN)C(=O)O -2.68% [at 3.88 µM]
O=C1C(Nc2ccccc2)=CC(=O)c2ncccc21 -29% [at 76.3 µM]
COc1ccc(C2CC(c3c(O)cc(C)oc3=O)=NCCS2)c(OC)c1 (centres undefined) 67.3%
CCCCCCOC(=O)C1(O)CC2OC1(C)n1c3ccccc3c3c4c(c5c6ccccc6n2c5c31)C(=O)NC4 (centres undefined) -23% [at 3.88 µM]
CC[C@]1(O)C[C@@H]2CN(CCc3c([nH]c4ccccc34)[C@@](C(=O)OC)(c3cc4c(cc3OC)N(C)C3[C@]45CCN4CC=C[C@](CC)(C45)[C@@H](OC(C)=O)[C@]3(O)C(=O)OC)C2)C1 (some centres undefined) 42.4% [at 21.6 µM]
CCCCC[C@H](O)/C=C/[C@@H]1[C@@H](C/C=C\CCCC(=O)O)[C@@H](O)C[C@@H]1O -25.7% [at 3.88 µM]
CC/C=C\C/C=C\C/C=C\CCCCCCCCCC(=O)O 4.31% [at 3.88 µM]
C[C@]12CC[C@@H](O)C[C@@H]1CC[C@@H]1[C@@H]2CC[C@]2(C)C=CC[C@@H]12 23.3%
COC(=O)[C@@H]1[C@H]2C[C@H]3c4[nH]c5ccccc5c4CCN3C[C@H]2CC[C@@H]1O -21.6%
O=C(O)CCc1cc(I)c(O)c(I)c1 -13.1%
CCCCCCCC/C=C\CCCCCCCC(=O)OC[C@@H](O)COP(=O)(O)O -10.9% [at 3.88 µM]
CC[C@@H](C)[C@@H](CO[C@@H](Cc1ccccc1)C(=O)N[C@@H](CCS(C)(=O)=O)C(=O)OC(C)C)NC[C@@H](N)CS 45.3%
COC(=O)c1csc(C(=O)c2c[nH]c3ccccc23)n1 18.4%
CC(C)[C@@H]1NC(=O)[C@H](Cc2ccccc2)NC(=O)[C@@H](CC(=O)O)NC(=O)CNC(=O)[C@H](CCCNC(=N)N)NC1=O -13.6%
Cc1cc(=O)oc2cc(NC(=O)C(CCCCN)NC(=O)C(CC3CCCCC3)NC(=O)OCC3c4ccccc4-c4ccccc43)ccc12 (centres undefined) (Fmoc-[Cha]-Lys-{AMC}; configuration not given here) 2.21%
C[C@H](N)CCCP(=O)(O)O -22%
CCCCCC(=O)/C=C/C=C\CCCCCCCC(=O)O -7.64% [at 0.478 µM]
CCCCCCCCCCCCCCCC(=O)N[C@@H](COP(=O)(O)O)C(=O)O 2.76% [at 3.88 µM]
CC(N)CCCP(=O)(O)O (centres undefined) 5.83%
CCC(=O)NC1CCc2cccc(OC)c2C1 (centres undefined) 6.63%
CC(C)[C@H](NC(=O)CNC(=O)OC(C)(C)C)C(=O)N[C@H](C=O)C(C)C (Boc-Gly-Val-Val-aldehyde) 15.1%
CCCCCCCC/C=C\CCCCCCCC(=O)OC[C@H](CO)OC(C)=O -28% [at 3.88 µM]
O=P(O)(O)C(O)c1ccc2ccccc2c1 (centres undefined) -3.58%
CC(C)C[C@H](NC(=O)[C@H](CCCCN)NC(=O)[C@H](CCCNC(=N)N)NC(=O)[C@H](C)NC(=O)[C@H](CO)NC(=O)[C@H](CCCCN)NC(=O)[C@H](CCCNC(=N)N)NC(=O)[C@H](C)NC(=O)CNC(=O)[C@@H](NC(=O)[C@H](Cc1ccccc1)NC(=O)CNC(=O)CNC(=O)[C@@H](N)Cc1ccccc1)[C@H](C)O)C(=O)N[C@@H](C)C(=O)N[C@@H](CC(N)=O)C(=O)N[C@@H](CCC(N)=O)C(=O)O 13.9% [at 3.88 µM]
CC1=C(/C=C/C(C)=C\C=C\C(C)=C\C(=O)O)C(C)(C)CCC1 39.4%
COC(=O)/C=C/c1cccc(N(Cc2ccc(-c3ccc(N(C)C)cc3)cc2)C(=O)C2CCCCC2)c1 9.44%

Potency, inactive:
CC1(C)Oc2ccc(C#N)cc2[C@@H](OC2=CC(=O)CC2)[C@@H]1O
CC(=O)N[C@@H](CSC/C=C(\C)CC/C=C(\C)CC/C=C(\C)CCC=C(C)C)C(=O)O
